Data reported in ChEMBL document CHEMBL3433997, “St. Jude Leishmania screening dataset” (2016).

Experiments:
Assay type in all cases: functional
[1] = molecular target: Solute carrier family 2, facilitated glucose transporter member 1 (Homo sapiens) (UniProt P11166); test: ST_JUDE_LEISH: Cytotoxicity at 2uM final concentration against transgenic Leishmania Mexicana promastigotes LmGLUT1 that are glucose transport deficient and complemented with the human glucose transporter GLUT1. Activity is measured by DNA content using SYBR green in vitro
Sequence of Solute carrier family 2, facilitated glucose transporter member 1 (Homo sapiens) (P11166 whole entry): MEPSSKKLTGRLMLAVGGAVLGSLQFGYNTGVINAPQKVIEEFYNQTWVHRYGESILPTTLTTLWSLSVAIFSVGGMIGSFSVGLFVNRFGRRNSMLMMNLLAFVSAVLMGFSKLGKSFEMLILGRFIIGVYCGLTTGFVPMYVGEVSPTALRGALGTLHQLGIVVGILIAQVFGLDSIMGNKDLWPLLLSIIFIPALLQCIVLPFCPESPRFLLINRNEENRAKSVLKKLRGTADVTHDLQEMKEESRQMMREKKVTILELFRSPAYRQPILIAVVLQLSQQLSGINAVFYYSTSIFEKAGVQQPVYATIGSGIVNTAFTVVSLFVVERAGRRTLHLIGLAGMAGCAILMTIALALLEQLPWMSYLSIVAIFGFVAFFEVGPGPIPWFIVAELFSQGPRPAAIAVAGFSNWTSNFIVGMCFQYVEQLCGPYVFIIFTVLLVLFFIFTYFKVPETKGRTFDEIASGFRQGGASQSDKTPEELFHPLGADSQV

[2] = molecular target: Hexose transporter 1 (Plasmodium falciparum) (UniProt O97467); test: ST_JUDE_LEISH: Cytotoxicity at 2uM final concentration against transgenic Leishmania Mexicana promastigotes LmPfHT that are glucose transport deficient and complemented with the Plasmodium falciparum hexose transporter. Activity is measured by DNA content using SYBR green in vitro
[3] = molecular target: Glucose transporter (Leishmania mexicana) (UniProt O61059); test: ST_JUDE_LEISH: Cytotoxicity at 2uM final concentration against transgenic Leishmania Mexicana promastigotes LmGT2 that are glucose transport deficient and complemented with the L. Mexicana glucose transporter 2. Activity is measured by DNA content using SYBR green in vitro

SMILES | inhibition [1] | inhibition [2] | inhibition [3]
CC(C)N1CCC(N(Cc2ccc(-c3ccc(C(F)(F)F)cc3)cc2)C(=O)Cn2c(CCc3cccc(F)c3F)cc(=O)c3c2CCC3)CC1 | 3.12% | 4.34% | 5.2%
Oc1ccc(Cl)c2c1C(c1ccccc1)=NCC2 | -1.17% | -0.25% | 1.69%
c1ccc(-c2cc(NCCCCCCCCNc3cc(-c4ccccc4)nc4ccccc34)c3ccccc3n2)cc1 | 105% | 104% | 83.4%
Cc1cc(C2CCN(CCCCNC(=O)c3ccc(-c4ccc(C(F)(F)F)cc4)cc3)CC2)c(C)cc1OCCO | 5.21% | 5.28% | 2.63%
Fc1ccc2[nH]c3c(NCCCN4CCOCC4)ncnc3c2c1 | 1.79% | 0.7% | -0.69%
COc1cc2nc(SCCCC#N)n(C3CCCCCC3)c(=N)c2cc1OC | 7.27% | 5.84% | 2.84%
CN1CCC(N2CCN(Cc3cccc(-c4ccc(-c5nc6cc(C(F)(F)F)ccc6[nH]5)cc4)c3)CC2)CC1 | 2.62% | 3.31% | 2.07%
c1cc(-c2ccc(CNC3CCOCC3)cc2)cc(-c2nc3ccccc3[nH]2)c1 | -0.19% | 1.26% | -2.46%
Nc1ccc2[nH]cc(C3CCN(CC4CCN(C(=O)/C=C/c5ccc(Cl)c(Cl)c5)CC4)CC3)c2n1 | 2.32% | 1.93% | -0.49%
N/C(=N\c1cccc(Cc2ccccc2)n1)NCc1ccccc1 | 2.04% | -1.19% | 3.21%
c1ccc(Cn2nnnc2-c2cccc(Nc3ccnc4cc(-c5nccs5)ccc34)c2)cc1 | 1.8% | 2.17% | 1.96%
CCOc1cccc(C(=O)Nc2ccc(-c3nc4ccccc4[nH]3)cc2)c1 | 4.46% | 3.79% | 3.58%
OC(CNc1ccnc(Nc2cccc(CCN3CCOCC3)c2)n1)c1ccccc1 (stereo not drawn) | 0.07% | 3.46% | 1.35%
COCCNCc1ncsc1-c1ccc2c(Nc3cc(O)ccc3C)ccnc2c1 | 1.05% | 0.61% | 1%
O=C1NC(=S)N/C1=C/C=C/c1ccc([N+](=O)[O-])o1 | 27.9% | 30.9% | 5.12%
O=S(=O)(Nc1cc2c(cc1OCCCN1CCCCC1)CCNCC2)c1ccc(-c2ccc(Cl)cc2)cc1 | 1.29% | -0.13% | -0.37%
Cc1sc(N2CCN(C)CC2)nc1C(=O)Nc1ccc(F)cc1C(F)(F)F | 4.38% | 2.2% | 3.75%
Cc1cc2nc(-c3ccc(C(=O)NCc4cccc(F)c4)cc3)[nH]c2cc1C | -0.23% | 0.73% | -1.73%
COc1ccc2nccc([C@@H](O)CN3CCC(NC(=O)Cc4cc5ccccc5s4)CC3)c2c1 | 8.41% | 6.59% | 1.96%
Cc1cccc2nc(-c3ccc(-c4cccc(NC(=O)Nc5ccc6c(c5)OCO6)c4)cc3)[nH]c12 | 2.61% | 4.13% | 3.3%
c1ccc(CN2CCC(Nc3ccc(-c4c[nH]nc4-c4ccccn4)nc3)CC2)cc1 | 4.32% | 4.84% | 4.12%
CC(Cc1ccc(Cl)cc1)Nc1nc(NC2CCCC2)nc(N2CCC(C#N)(c3ccccc3)CC2)n1 (stereo not drawn) | 8.45% | 5.49% | -0.98%
CC[C@@H]([C@@H](CC(C)C)C(=O)N[C@@H](CCCCNC(=O)OCc1ccccc1)C(=O)Nc1ccccn1)N(O)C=O | 4.89% | 4.71% | 3.88%
O=C(Nc1cccc(-c2nn3ccccc3c2-c2ccnc(Nc3cccc(F)c3)n2)c1)C1CCCCC1 | 1.19% | 2.83% | -1.4%

SMILES | inhibition [1] | inhibition [2] | inhibition [3]
FC(F)(F)c1ccc2[nH]c(-c3ccc(-c4ccc(CN5CCN(c6cnccn6)CC5)cc4)cc3)nc2c1 | 12.9% | 10.6% | 7.09%
S=C(NCCCCCN1CCC(c2c[nH]c3ccccc23)CC1)Nc1ccc(Cl)c(Cl)c1 | 1.88% | 1.44% | 2.15%
O=C(NC1CCCCC1)N(CCCn1ccnc1)Cc1csc(-c2ccc(CNCc3ccccc3)cc2)n1 | 0.1% | 0.82% | 1.34%
Cc1cccc2nc(-c3cccc(-c4cccc(CN5CCN(c6ccc(C#N)cn6)CC5)c4)c3)[nH]c12 | 11.6% | 10.3% | 9.4%
Cc1nc(C)c(CC(=O)Nc2cccc(-c3cccc(-c4nc5cccc(C)c5[nH]4)c3)c2)s1 | -1.73% | -0.36% | -0.58%
CN1CCN(c2nc(NCCc3ccc(O)cc3)nc(NCc3ccccc3-c3ccc(C(F)(F)F)cc3)n2)CC1 | 1.59% | 2.22% | 3.13%
N#Cc1ccc2c(c1)CCN(CCC1CCC(NC(=O)/C=C/c3cc(Br)cs3)CC1)CC2 (stereo not drawn) | 5.26% | 2.93% | -0.56%
Clc1ccc(CNCC2CCN(CC3CCCCC3)CC2)cc1Cl | -1.58% | 0.7% | 0.64%
CCNC(=O)CCc1cccc(Br)c1 | -1.73% | -1.52% | -1.62%
COc1ccc2nccc([C@@H](O)CN3CCC(NC(=O)c4ccc(-c5ccccc5)s4)CC3)c2c1 | 9.94% | 14.6% | 4.67%
Clc1cc(Cl)c2cc(CN[C@H]3CCC[C@@H]3CNc3nc4ccccc4[nH]3)[nH]c2c1 | 0.55% | 1.94% | 2.36%
COc1ccc2nccc([C@@H](O)CN3CCC(NCc4ccc5c(c4)OCCO5)CC3)c2c1 | 6.76% | 5.93% | 0.41%
O=C(NC1CCC(N2CCCC(OCc3ccccc3)C2)CC1)c1cc2ccccc2[nH]1 (stereo not drawn) | 0.93% | 3.87% | -1.89%
COc1ccc(-c2ccc(Nc3cccc(S(=O)(=O)CCN4CCC(CCN(C)C)CC4)c3)nc2)cn1 | -2.17% | -1.68% | 1.63%
COc1ccc2nccc([C@@H](O)CN3CCC(NCc4ccc5cccc(O)c5n4)CC3)c2c1 | 7.73% | 7.94% | 3.46%
Clc1ccccc1CN1CCC(NCc2cccc(-n3ccnc3)c2)CC1 | 2.64% | -1.07% | 1.16%
O=C(NCC(NCCCNc1cc(=O)c2ccccc2[nH]1)c1cc(Br)cc(Br)c1)C1=CCCC1 (stereo not drawn) | 3.18% | 4.82% | 5.79%
O=C(Nc1cccc(CN2CCN(Cc3cccc(O)c3)CC2)c1)c1ccc(Cl)c(Cl)c1 | -1.71% | -0.84% | -1.62%
CC(C)Oc1ccc(C=CC(=O)Nc2noc3ccccc23)cc1 | 2.56% | 3.16% | 2.36%
CCc1c[nH]c2c(N(c3ccccc3)S(C)(=O)=O)cc(C(=O)N[C@@H](Cc3ccccc3)[C@H](O)CNCc3cccc(C(F)(F)F)c3)cc12 | 1.52% | 1.54% | -2.38%
COC(=O)c1ccc2c(c1)nc(Nc1cccc(F)c1)n2CC(O)c1ccccn1 (stereo not drawn) | 4.12% | 3.8% | 2.91%
O=C1OC(c2ccccc2)(c2ccccc2)CN1C1CCN(Cc2ccc(O)c(Cl)c2)C1 (stereo not drawn) | 1.71% | 1.04% | -0.68%
N#Cc1ccc(N/C(=N\c2cccc(Cl)c2Cl)NCc2ccc(Cl)cc2Cl)c(O)c1 | 9.71% | 9.71% | 9.16%
Cc1ccc(O)cc1Nc1ccnc2cc(-c3ccccc3)ccc12 | 7.87% | 8.41% | 7.72%

SMILES | inhibition [1] | inhibition [2] | inhibition [3]
c1ccc(-c2cc3cccc(-c4nc5cnccc5[nH]4)c3o2)cc1 | 10.8% | 11.5% | 10.6%
CCCCCOc1ccc(C(=NC)N(CCCCC)CCCCC)c2ccccc12 | 5.37% | 10.9% | 7.32%
Fc1ccc2[nH]c(-c3ccc(-c4ccc(CN5CCC(CCN6CCCCC6)CC5)cc4)s3)nc2c1 | 5.18% | 3.85% | 4.98%
O=C(NCC1CCN(Cc2cccc(C(F)(F)F)c2)C1)c1cc(-c2cccc(F)c2)cs1 (stereo not drawn) | 5.58% | 5.35% | 5.45%
O=C(NC1CCN(Cc2ccccc2)CC1)c1ccc(-c2nc3cc(Cl)c(F)cc3[nH]2)s1 | 3.32% | 3.3% | 4.27%
COc1cc(CCCON2C(=N)N=C(N)NC2(C)C)cc(OC)c1OC | 1.04% | -0.26% | 1.06%
Cc1cc(N)c2cc(NC(=O)/C=C/c3ccccc3Cl)ccc2n1 | -4.75% | 0.57% | -0.21%
CCOCCCn1c(=N)c(C(=O)NCc2ccc(OC)cc2)cc2c(=O)n3cccc(C)c3nc21 | 3.85% | 5.36% | 3.8%
Cc1cccc(-c2cccc3c(NC(=O)N4CCc5cc6nccc(N7CCN8CCC[C@H]8C7)c6cc54)cccc23)n1 | 0.18% | 0.95% | 1.48%
COc1ccc(Cl)cc1-c1nc(C(=O)NCCN2CCCCC2)c(C)s1 | 1.59% | 2.9% | 5.49%
COc1ccc(Oc2ccc(-c3c(C)[nH]c(C)c(Cl)c3=O)cc2)cc1 | 2.75% | 3.46% | 2.72%
O=C(Nc1cccc(CN2CCCN(Cc3ccccc3)CC2)c1)c1ccc(-c2ccccc2)cc1 | 3% | 4.14% | -0.61%
CSc1nccc(-c2ccc3ccnc(N)c3c2)n1 | 11.2% | 10.7% | 9.37%
COc1ccc2ncc(F)c(CCN3CCC(NCc4cc(C)c5c(c4)OCCO5)CC3)c2n1 | 11.1% | 15.4% | 5.07%
c1cc(CNC2Cc3ccccc3C2)cc(-c2cnc(N3CCNCC3)nc2)c1 | 0.76% | 2.77% | 1.2%
O=C(/C=C/c1ccc(Cl)cc1)NCCCCCN1CCC(C(=O)Nc2ccc(Cl)c(Cl)c2)CC1 | -0.38% | -2.11% | -0.64%
Cc1nc(N)nc(N)c1CCCOc1cccc(Cl)c1 | 7.39% | 7.51% | -0.98%
Cc1c(Cc2ccc(F)cc2)c(Cl)nc2nc(N)nc(N)c12 | 0.75% | 0.4% | -0.27%
OCCC1CCN(Cc2ccc(-c3ccc(-c4nc5ccccc5[nH]4)cc3)cc2)CC1 | 8.45% | 5.85% | 5.76%
CC(C)CCn1c(Sc2ccc(C#N)c([N+](=O)[O-])c2)nnc1-c1ccc(N(C)C)cc1 | 0.76% | 0.92% | 0.35%
Cc1c(C)c2c(c(C)c1O)CC[C@@](C)(C(=O)N1CCC(CCN3CCC(c4c[nH]c5ccccc45)CC3)CC1)O2 | 7.87% | 7% | 4.66%
Cc1cccc2nc(-c3cccc(-c4cccc(NC(=O)C(C)CN(C)C)c4)c3)[nH]c12 (stereo not drawn) | 1.51% | 1.39% | 2.3%
CN1CCC(N(Cc2ccc(-c3cnc(NCc4ccccc4)nc3)cc2)S(=O)(=O)c2ccccc2)CC1 | 14% | 12.1% | 3.05%
